Screening results (PubChem)
HT1080-NT tox – qHTS for induction of synthetic lethality in tumor cells producing 2HG: qHTS for the HT-1080-NT fibrosarcoma cell line; HT-1080-NT fibrosarcoma viability, CellTiter-Glo ATP luminescence, 48 h; Potency, µM (series often up to 46.1 µM), most hits filed as cytotoxic; 360,000 compounds, 1.6% hits; AID 686970, 2013;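 note: NT is the 2HG producing partner of a matched IDH1 knockdown line; nearly all actives have a fitted effect of over 55% in size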
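HT-1080-NT; 750 cells/well; 5% FBS RPMI; 48 h compound, 37 degrees C; CellTiter-Glo luminescence; curve fitting and curve-class assignment.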
SW480 rereplic – A quantitative high throughput screen for small molecules that induce DNA re-replication in SW480 colon adenocarcinoma cells. AID 624297, 2012. SW480 DNA re-replication, Hoechst DNA content imaging, 48 h. Potency, µM (series often up to 46.1 µM), most hits filed as activators. 340,000 compounds, 1.8% hits; note: nearly all actives have a fitted effect of over 55% in size
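Treated cells incubate 48 hr (37 C, 5% CO2), are stained 40 min with Hoechst, and nuclear fluorescence is enumerated; a rise in nuclei with high DNA signal marks re-replication.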
KB-3-1 cytotox – qHTS assay for MDR1-selective chemotherapeutics: Primary screen using the parental adenocarcinoma cell KB-3-1. KB-3-1 viability, CellTiter-Glo ATP luminescence, 72 h. Potency, µM (highest dose often 46.1 µM), usual class: cytotoxic. 400,000 compounds, 1.4% hits. AID 1347075, 2019; note: nearly all actives have a fitted effect of over 60% in size
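Cytotoxicity in the drug-sensitive parental line KB-3-1 was scored as loss of CellTiter-Glo luminescence following 72 h incubation with compound. Values come from curve fitting of normalized concentration-response data.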
KB-V1 MDR tox – qHTS assay for MDR1-selective chemotherapeutics: Primary screen using the drug-selected MDR subline cells KB-V1; KB-V1 MDR cells viability, CellTiter-Glo, 72 h; 400,000 compounds, 3.4% hits; Potency, µM (titrated, usually from 46.1 µM), hits mostly cytotoxic; note: nearly all actives have a fitted effect of over 60% in size
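Cytotoxicity via CellTiter-Glo luminescence after 72 h compound exposure at 37 degrees C. Cells: drug-selected KB-V1 line, DMEM phenol-red free plus 10% FBS. Compounds tested at multiple concentrations; normalized data fitted to concentration-effect curves.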
MCF10A rereplic – A quantitative high throughput screen for small molecules that induce DNA re-replication in MCF 10a normal breast cells; MCF 10A DNA re-replication, Hoechst nuclear intensity, 48 h; Potency, µM (series often up to 46.1 µM), hits mostly activators; 350,000 compounds, 2.9% hits; AID 624296, 2012; note: nearly all actives have a fitted effect of over 50% in size
HT1080 IDH1KD tx – qHTS for induction of synthetic lethality in tumor cells producing 2HG: qHTS for the HT-1080-IDH1KD cell line; HT-1080 IDH1 knockdown viability, ATP luminescence, 48 h; Potency, µM (series often up to 46.1 µM), usual class: cytotoxic; 360,000 compounds, 2% hits; AID 686971, 2013
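CellTiter-Glo luminescence after 48 h compound exposure at 37 degrees C of IDH1-knockdown HT-1080 cells in 5% FBS RPMI. %Activity scaled between DMSO wells and cell-free media wells, with curves fitted and assigned curve classes.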
Each line names hits and unclear results; the compound was inactive in the other large screens; ! = repeats disagree. The list is not random: actives were taken first. Their share in the collection is about 8%. Calls come from the whole dose curve; as a rule, active = well fitted curve in the direction sought with a large enough effect; inconclusive = small, poorly fitted or top-dose-only effect, or another doubt; inactive = no such curve, though single readings can be large; an effect the other way counts as inactive or inconclusive.

CCOC(=O)C(C)Oc1cc(C)cc2oc(=O)c3c(c12)CCCC3 (centres undefined)	KB-V1 MDR tox 10µM, MCF10A rereplic inconclusive
O=C(O)COc1ccc(Cl)cc1Cl	none
CN(C)c1ccc(/C=C/c2cc[n+](C)c3ccccc23)cc1	HT1080-NT tox inconclusive, SW480 rereplic inconclusive, KB-3-1 cytotox 2.9µM!, KB-V1 MDR tox 16µM!, MCF10A rereplic inconclusive, HT1080 IDH1KD tx 7.3µM
CCCCOC(=O)n1c(=O)oc2ccc(S(=O)(=O)N3CCCCC3)cc21	KB-3-1 cytotox inconclusive, HT1080 IDH1KD tx inconclusive
CC1CCN2c3nc4ccccn4c(=O)c3CC3(C(=O)N(C)C(=O)N(C)C3=O)C2C1 (centres undefined)	KB-V1 MDR tox 7.3µM
COC(=O)C1=C(c2ccc(F)cc2OCc2ccccc2)C[C@@H]2CC[C@H]1N2C(=O)NCCc1ccc(F)cc1	KB-V1 MDR tox inconclusive, MCF10A rereplic inconclusive
CC[n+]1c(/C=C/N(C)c2ccccc2)sc2ccc(Cl)cc21	HT1080-NT tox inconclusive, KB-3-1 cytotox 15µM, KB-V1 MDR tox 12µM, HT1080 IDH1KD tx inconclusive
O=c1[nH]c(O)c(C=NCCc2ccccc2)c(=O)[nH]1	KB-V1 MDR tox inconclusive
CC(C)(C)c1cc([N+](=O)[O-])cc(C(C)(C)C)c1O	HT1080-NT tox inconclusive, KB-3-1 cytotox 12µM, HT1080 IDH1KD tx inconclusive
O=C(c1ccco1)N1CCN(C(=O)c2ccc(COc3ccc(Cl)cc3Cl)o2)CC1	KB-V1 MDR tox inconclusive, MCF10A rereplic 21µM
CC(=O)OC(C)(C)/C=C/C(=O)C(C)(O)C1[C@H](O)C[C@@]2(C)C3CC=C4C(CC[C@@H](O)C4(C)C)[C@]3(CO)C(=O)C[C@]12C (some centres undefined)	HT1080-NT tox 0.1µM, SW480 rereplic inconclusive, KB-3-1 cytotox inconclusive, KB-V1 MDR tox 3.7µM, MCF10A rereplic inconclusive, HT1080 IDH1KD tx 0.033µM
CCCCN(C)C(=O)c1oc2ccc(S(=O)(=O)N3CCCCCC3)cc2c1C	HT1080-NT tox inconclusive, KB-V1 MDR tox 2.6µM, HT1080 IDH1KD tx inconclusive
CN(C)C1(CNC(=O)c2cc(S(=O)(=O)N3CCOCC3)c(Cl)cc2Cl)CCCCC1	KB-V1 MDR tox inconclusive
COC1=C(C)C(=O)C2=C(C1=O)C(CO)N1C(C#N)C3CC4C(C1C2N1CCOC41)N3C (centres undefined)	SW480 rereplic inconclusive, KB-3-1 cytotox inconclusive, KB-V1 MDR tox 0.58µM, HT1080 IDH1KD tx 0.65µM
CC[n+]1c(/C=C/C=C/c2ccc(N(C)C)cc2)sc2ccccc21	HT1080-NT tox 5.8µM, KB-3-1 cytotox 1.5µM, KB-V1 MDR tox inconclusive, HT1080 IDH1KD tx 7.3µM
CC(C)CC[C@@H](O)[C@](C)(O)C1CC[C@@]2(O)C3=CC(=O)[C@@H]4C[C@@H](O)[C@@H](O)C[C@]4(C)C3CC[C@]12C (some centres undefined)	HT1080-NT tox inconclusive
C=C1C(=O)O[C@@H]2C[C@@H](C)[C@@H]3C=CC(=O)[C@@]3(C)[C@@H](OC(C)=O)[C@H]12	HT1080-NT tox 6.5µM, SW480 rereplic inconclusive, KB-3-1 cytotox inconclusive, KB-V1 MDR tox 15µM, MCF10A rereplic 1.2µM, HT1080 IDH1KD tx 4.6µM
CCOc1ccc(N=Cc2c(O)n(-c3ccc(C)c(C)c3)c(=O)[nH]c2=O)cc1	MCF10A rereplic inconclusive
CC(C)Cc1nnc(NC(=O)CCC(=O)N2CCC3(CC2)OCCO3)s1	none
OC1/C(=C/c2ccc(F)cc2)N2CCC1CC2 (centres undefined)	none
CN1C(=O)N(C)C(=O)C2(Cc3c(nc4ccccn4c3=O)N3CCc4ccccc4C32)C1=O (centres undefined)	none
COc1ccccc1CCNC1CCC(C)CC1 (centres undefined)	none
COc1ccccc1CCNC1C2CC3CC(C2)CC1C3 (centres undefined)	SW480 rereplic inconclusive, KB-V1 MDR tox 15µM
O=C1CN=C(c2ccccc2Cl)c2cc(Cl)ccc2N1Cc1cccc(Cl)c1	KB-3-1 cytotox inconclusive, KB-V1 MDR tox 15µM (no result: HT1080-NT tox, SW480 rereplic, MCF10A rereplic, HT1080 IDH1KD tx)
CCCCNC(=O)CN1C(=O)CN=C(c2ccccc2)c2ccccc21	KB-V1 MDR tox inconclusive
CCCCCCCCCCCCCCCC[n+]1ccccc1	HT1080-NT tox 12µM, KB-3-1 cytotox 5.8µM!, KB-V1 MDR tox inconclusive, MCF10A rereplic inconclusive, HT1080 IDH1KD tx 10µM
Cn1c(O)c(C(=Nc2ccccc2)SCc2ccccc2Cl)c(=O)n(C)c1=O	HT1080-NT tox inconclusive, KB-3-1 cytotox 18µM, KB-V1 MDR tox inconclusive, HT1080 IDH1KD tx 13µM
O=[N+]([O-])c1ccccc1-c1cc(-c2ccccc2)cc(-c2ccccc2)[n+]1Cc1ccccc1Cl	HT1080-NT tox 7.3µM, SW480 rereplic inconclusive, KB-3-1 cytotox 9.2µM, MCF10A rereplic inconclusive, HT1080 IDH1KD tx 10µM
CC1[C@H]2Cc3ccc(O)cc3[C@]1(C)CCN2CCc1ccccc1 (some centres undefined)	HT1080-NT tox inconclusive, SW480 rereplic 1µM, KB-V1 MDR tox inconclusive, HT1080 IDH1KD tx 15µM
Cc1ccc(-n2c(/C=C/c3ccc4c(c3)OCO4)nc3ccccc3c2=O)cc1	none (no result: HT1080-NT tox, KB-3-1 cytotox, KB-V1 MDR tox, HT1080 IDH1KD tx)
COC(=O)C1=C(c2ccc(OCc3ccccc3)cc2)C[C@@H]2CC[C@H]1N2C(=O)NCCc1ccc(F)cc1	KB-3-1 cytotox inconclusive, KB-V1 MDR tox 16µM, HT1080 IDH1KD tx inconclusive (no result: SW480 rereplic, MCF10A rereplic)
Cc1ccc(-n2c(C)cc(/C=N/NC(=O)c3ccc(CN4CCOCC4)cc3)c2C)cc1	KB-V1 MDR tox 16µM, HT1080 IDH1KD tx inconclusive
CCCCCn1c(SCCCC)nc2c1c(=O)[nH]c(=O)n2C	KB-V1 MDR tox inconclusive, MCF10A rereplic inconclusive
O=C(CCl)Nc1nccs1	HT1080-NT tox inconclusive, SW480 rereplic 16µM, KB-3-1 cytotox inconclusive, KB-V1 MDR tox inconclusive, MCF10A rereplic inconclusive, HT1080 IDH1KD tx inconclusive
CC(C)C1(C)N=C(c2nc3ccccc3cc2C(=O)O)NC1=O (centres undefined)	none (no result: HT1080-NT tox, HT1080 IDH1KD tx)
COC(=O)C1=C(c2ccc(OCc3ccccc3)cc2)C[C@@H]2CC[C@H]1N2C(=O)NCCCCc1ccccc1	KB-3-1 cytotox inconclusive, KB-V1 MDR tox inconclusive (no result: SW480 rereplic, MCF10A rereplic)
COc1ccc(CN2C(=O)NC(=O)/C(=C\c3ccco3)C2=O)cc1	none
CCC(=O)Nc1ccc(Cl)c(Cl)c1	none
